Potency data for 99 molecules are collected here from PubChem BioAssay AID651812 (National Center for Advancing Translational Sciences (NCATS), 2012).

The whole screen tested about 2,100 compounds, of which about 650 (31%) were called active. About 16% were inconclusive and are not listed. The call rests on the fitted dose curve; in most records, active means well fitted inhibition curve with a large enough effect; inconclusive means small, poorly fitted or top-dose-only effect; inactive means flat fitted curve, though single readings scatter. The list shows a part of the results. A call without a number means that no potency is given here.
Potency means the concentration at half of the fitted maximal effect.

This experiment is described as follows: qHTS for inhibitors of Vif-A3G interactions: Cherry picks. Further: nearly all actives have a fitted effect of over 80% in size. The conditions noted are these: HeLa A3G-eYFP + Vif (tagged APOBEC3G with the HIV-1 protein that degrades it), 24 h; Potency: eYFP fluorescence increase; series mostly up to 36.9 µM. In outline:
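Cherry-picked compounds tested at several concentrations on A3G-eYFP/Vif HeLa cells for 24 hours; loss of Vif-driven degradation read as eYFP fluorescence by cytometric plate imaging, 488 nm excitation, 500-530 nm emission.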
Consider `COc1cc(/C=N/NC(=O)c2cc(-c3c(C)nn(-c4ccccc4)c3C)n[nH]2)ccc1O`, for which the Potency result was “inactive”.
`Cc1ccc(-c2cn3nc(-c4ccccc4)c(-c4ccccc4)nc3n2)cc1`: the Potency was 20.6 µM (active).
The result for `COc1ccc(S(=O)(=O)N2N=C(C)Oc3ccccc3C2=O)cc1` reads “inactive”.
Consider `CC(=O)N/N=C/c1cc(C(C)(C)C)cc(/C=N/NC(C)=O)c1O`, for which the Potency is 23.1 µM (active).
Take `CC(=O)c1cc2c(cc1NS(=O)(=O)c1ccc(C)cc1)OCCO2`: the Potency result was “inactive”.
The result for `CCCCn1c(N)c(N(CC(C)C)C(=O)Cc2ccc(S(=O)(=O)N3CCOCC3)s2)c(=O)[nH]c1=O` reads 18.4 µM (active); that for `CC(=O)Nc1ccc(S(=O)(=O)Nc2nc3ccccc3nc2Sc2nncn2C)cc1`, “inactive”.
The result for `Cc1ccccc1C1CC(c2cccs2)=NN1S(C)(=O)=O` (centres undefined) reads “inactive”; that for `CCOC(=O)C1=C(C)N=c2sc(=Cc3cc(Cl)c(OCC(=O)O)c(Cl)c3)c(=O)n2C1c1cccc(OC)c1` (centres undefined), “inactive”.
Regarding `Cc1cc(NC(=O)COC(=O)c2ccc(S(=O)(=O)N3CCCc4ccccc43)cc2)no1`, the Potency result is “inactive”.
Take `Cn1ncc(N=Cc2c(O)ccc3ccccc23)c1C(=O)Nc1cccc(Cl)c1`: the Potency is 11.6 µM (active).
As for `COc1cc(/C=C(/C#N)c2nc3ccccc3[nH]2)ccc1OCC(=O)Nc1ccccc1C(C)C`, the figure is 16.4 µM (active).
For `Cc1ccccc1NC(=O)CSC1=C(C#N)C(c2ccsc2)CC(=O)N1` (centres undefined), the Potency result is “inactive”.
`Cc1ccc(C(=O)CSC2=C(C#N)C(c3ccco3)C3=C(CCCC3=O)N2)cc1` (centres undefined): the Potency result is “inactive”.
For `N#Cc1cccc(NC(=O)CSc2ccc3c4c(cccc24)C(=O)c2ccccc2-3)c1`, the Potency was 6.51 µM (active).
As for `COc1ccc(Nc2nc(C)nc3sc4c(c23)CCC4)cc1O`, the Potency entry was “inactive”.
The result for `CC1=NN(c2ccccc2)C(=O)/C1=C/C=C/c1ccccc1` reads “inactive”; that for `CSc1nc(Sc2ccccc2Cl)c2ccccc2n1`, “inactive”; that for `O=C1NC(c2ccccc2Br)=N/C1=C\c1ccco1`, “inactive”.
In the case of `COc1ccc2[nH]c3c(c2c1)CCNC3c1ccc([N+](=O)[O-])o1` (centres undefined), the Potency is 18.4 µM (active).
Take `COc1ccc(NC(=O)c2oc3ccc(S(=O)(=O)N4CCOCC4)cc3c2C)cc1`: the Potency entry is “inactive”.
For `C[n+]1ccc(/C=C/c2cc[n+](C)c3ccccc23)c2ccccc21`, the Potency result was “inactive”.
With `CCCOC(=O)/C(=C\c1ccc([N+](=O)[O-])o1)NC(=O)c1ccccc1`, the Potency entry was “inactive”.
Regarding `CC1(C(=O)NCc2ccc(F)c(F)c2)Cc2c(-c3cccc(C(N)=O)c3)ccnc2O1` (centres undefined), the Potency result is “inactive”.
The result for `CC(C)=CCn1c2ccc(NC(=O)NCc3ccc(F)cc3)cc2c(=O)n1C` reads “inactive”; that for `CN(C)c1ccc(/C=C/c2ccnc3ccc(N)cc23)cc1`, 18.4 µM (active); that for `Fc1ccc(COc2ccc3ccccc3c2CNc2nn[nH]n2)cc1`, “inactive”.
Consider `CCCCCCc1cc2cc(-c3nnc(-c4ccccc4)o3)c(=O)oc2cc1O`, for which the Potency is 1.58 µM (active).
In the case of `Cc1ccc(NC2=C(Cl)C(=O)N(C3CCCCC3)C2=O)cc1`, the Potency entry is “inactive”.
In the case of `COc1cccc(NC(=O)c2oc3ccc(S(=O)(=O)N4CCC5(CC4)OCCO5)cc3c2C)c1`, the Potency result is “inactive”.
The result for `NC(=S)N/N=C/c1ccccc1OC(=O)/C=C/c1ccccc1` reads “inactive”; that for `O=C(N=c1ccn(-c2nc3ccccc3nc2NS(=O)(=O)c2ccc(Cl)cc2)cc1)c1cccs1`, 16.4 µM (active).
As for `COc1cc2nc(/C=C/c3ccc(N(C)C)cc3)sc2cc1SC`, the figure is 16.4 µM (active).
Regarding `S=C(NN=Cc1ccccn1)Nc1ccccn1`, the Potency entry is “inactive”.
On to `O=C1/C(=C/c2ccccc2)CN(C(=O)CCN2CCOCC2)C/C1=C\c1ccccc1`, for which the Potency result was “inactive”.
In the case of `COc1cccc(C(=O)Nc2ccc(N3CCCC3)cc2)c1`, the Potency result was “inactive”.
As for `CCCCCS(=O)(=O)c1oc(-c2cccs2)nc1S(=O)(=O)c1ccc(C)cc1`, the Potency result is “inactive”.
As for `O=C(Cn1cnc2c(cnn2-c2ccc(F)cc2)c1=O)NCc1ccco1`, the entry is “inactive”; as for `O=c1c(Cl)c2oc3ccccc3nc-2c2ccccc12`, 18.4 µM (active).
`OCC[n+]1ccc(/C=C/c2c[nH]c3ccccc23)cc1`: the Potency is 10.3 µM (active).
With `N#CC1=C(N)Oc2cc(N)ccc2C1c1ccccc1F` (centres undefined), the Potency result was “inactive”.
`Cc1cc(C)c(S(=O)(=O)Oc2ccccc2[N+](=O)[O-])c(C)c1`: the Potency result is “inactive”.
`O=C(Nc1cc(Cl)ccc1-n1cncn1)c1ccc([N+](=O)[O-])s1`: the Potency is 15.8 µM (active).
Regarding `COc1ccc(C(=O)/C=C/Nc2ccc([N+](=O)[O-])cc2C)c(OC)c1`, the Potency is 11.6 µM (active).
On to `C[n+]1cc(C(=O)N2CCCCC2)ccc1/C=C/c1c[nH]c2ccccc12`, for which the Potency is 14 µM (active).
Turning to `CC(=O)c1cccc(-c2ccnc3c2CC(C(=O)Nc2ccc(Cl)cc2)O3)c1` (centres undefined), the Potency entry was “inactive”.
The result for `Cc1ccc2nc(/C(C#N)=C/c3ccc(-c4ccc(F)cc4F)o3)[nH]c2c1` reads 23.1 µM (active).
As for `CN(C)c1ccc(/C=C/c2nccc3ccccc23)cc1`, the Potency is 23.1 µM (active).
As to `CCOC(=O)c1c(C)oc2ccc(N(C(=O)c3ccncc3)S(=O)(=O)c3ccc(Br)cc3)cc12`, the Potency result was “inactive”.
Regarding `CCOc1ccccc1C1CC(c2cccs2)=NN1S(C)(=O)=O` (centres undefined), the Potency is 13 µM (active).
As for `O=C(CSc1nc2ccccc2s1)c1cc2ccccc2o1`, the entry is “inactive”; as for `Cn1cccc1/C=C1\SC(=Nc2ccccc2)NC1=O`, “inactive”.
As to `COc1ccc2nc(SCC(=O)N3CC(=O)Nc4ccccc43)c(C#N)cc2c1`, the Potency was 23.1 µM (active).
For the molecule `COc1cc(C(=O)N/N=C(\C)c2ccccn2)cc(OC)c1OC`, the Potency result was “inactive”.
As for `CCS(=O)(=O)c1nn2c(N)c(/C=C3/C=CC(=O)C(OC)=C3)c(=O)nc2s1`, the Potency entry is “inactive”.
As to `N#C/C(=C/c1ccc(N2CCOCC2)o1)C(=O)NC1CCCCC1`, the Potency was 18.4 µM (active).
`COc1ccc(-c2ccc3c(c2)S(=O)(=O)c2cccc(C(=O)NCc4cccc(OC(F)(F)F)c4)c2C3=O)cc1OC`: the Potency was 10.3 µM (active).
For `COc1ccc(C(=O)/C=C2/c3ccccc3CC(C)(C)N2C)cc1`, the Potency entry is “inactive”.
With `COc1ccc(CN2C(=O)C(C)Nc3ncnc(N4CCc5ccccc5C4)c32)cc1` (centres undefined), the Potency entry was “inactive”.
For the molecule `CCCCN1C(=O)C2Cc3c([nH]c4ccccc34)CN2C1=S` (centres undefined), the Potency was 14 µM (active).
Regarding `CCOc1ccc(N(C)c2ccc(/C=C3/SC(=S)NC3=O)cc2)cc1`, the Potency was 17.7 µM (active).
`Cc1cccc(CSc2cccc3cccnc23)c1`: the Potency entry is “inactive”.
On to `O=C(NCCc1ccccc1Cl)c1ccc(Cn2c(=O)c3cccn3c3cccnc32)cc1`, for which the Potency was 18.4 µM (active).
The result for `O=C(C(=O)N1CCN(c2ccccc2Cl)CC1)c1c[nH]c2ccccc12` reads “inactive”.
For `COc1ccc(C(=O)c2sc3nc(C)cc(-c4cccs4)c3c2N)cc1`, the Potency was 18.4 µM (active).
Turning to `COc1ccccc1NC(=O)c1oc2ccccc2c1NC(=O)c1cccc(OC)c1OC`, the Potency result was “inactive”.
The result for `O=C1CC(c2cc(F)ccc2F)c2cc3c(cc2N1)CCC3` (centres undefined) reads “inactive”; that for `COc1ccc(NC(=O)c2sc3nc(-c4cccnc4)ccc3c2N)cc1OC`, 3.66 µM (active).
`Nc1ccc2nc(-c3ccccc3)c(-c3ccccc3)nc2c1`: the Potency result was “inactive”.
On to `Cc1cccc(C(=O)Nc2nnc(C3=COCCO3)o2)c1`, for which the Potency entry is “inactive”.
Regarding `CC(=O)Nc1cccc(-c2ccnc3c2CC(C)(C(=O)NCc2cccs2)O3)c1` (centres undefined), the Potency result is “inactive”.
As to `Cc1c(C(=O)Nc2ccc(C(C)C)cc2)sc2nc3n(c(=O)c12)CCC3`, the Potency result was “inactive”.
`COc1cc(/C=N/Nc2cc(C)nc(NS(=O)(=O)c3ccccc3)n2)ccc1O`: the Potency entry was “inactive”.
For `Cc1c(Cl)cccc1-c1ccc(/C=C(\C#N)c2nc3ccccc3[nH]2)o1`, the Potency is 16.4 µM (active).
As for `NNC(=O)c1oc2nc(-c3ccccc3)cc(-c3ccco3)c2c1N`, the figure is 20.6 µM (active); as for `COc1ccc(NC(=S)NN(C)C(=S)Nc2ccc(OC)cc2)cc1`, “inactive”.
Turning to `CCOC(=O)N1CCN(C(=O)c2[nH]c(C(F)(F)F)nc2-c2ccccc2)CC1`, the Potency result is “inactive”.
As for `CCN(CC)c1nc2ccccc2nc1C(C#N)C(=O)NCCc1ccccc1` (centres undefined), the figure is 3.66 µM (active).
With `CCOC(=O)c1ccc(NC(=S)NC(=O)C2CCCC2)cc1`, the Potency result is “inactive”.
`Cc1oc(C)c2c(=O)ccc3c(c12)OC(N)=C(C#N)C3c1ccc(F)cc1` (centres undefined): the Potency result is “inactive”.
In the case of `CN(C)c1ccc(/C=C(\C#N)C(=O)Nc2nc3c(s2)CCN(Cc2ccccc2)C3)cc1`, the Potency is 1.12 µM (active).
For the molecule `COc1cc(C=C2C(=O)c3ccccc3C2=O)cc(OC)c1OC`, the Potency result is “inactive”.
`Cc1ccc(-n2c(=O)c3ccc(C(=O)NCc4ccccc4Cl)cc3n(CC(=O)Nc3cccc(Cl)c3)c2=O)cc1`: the Potency result was “inactive”.
The result for `COc1ccc(/C=N/NC(=O)c2cc3c(OC)ccc(OC)c3[nH]2)cc1O` reads “inactive”; that for `COc1nc(-c2ccccc2)cc(-c2ccc3c(c2)OCO3)c1C#N`, “inactive”.
As for `COc1cccc(Cn2c3ccc(NC(=O)CCc4ccc(F)cc4)cc3c(=O)n2C)c1`, the Potency result was “inactive”.
On to `COc1ccc(-c2[nH]ncc2N=Nc2ccccc2)cc1`, for which the Potency result is “inactive”.
`NC(=O)C1CCN(c2nc3ccccc3nc2NS(=O)(=O)c2ccc(Br)cc2)CC1`: the Potency result is “inactive”.
For `CCN1C/C(=C/c2cccc([N+](=O)[O-])c2)C(=O)/C(=C/c2cccc([N+](=O)[O-])c2)C1`, the Potency result is “inactive”.
Turning to `CN1/C(=C\C=C2/SC(=S)N(CC(=O)O)C2=O)C(C)(C)c2ccccc21`, the Potency is 1.3 µM (active).
The result for `CNc1ccc(/C=C/c2ccnc3ccccc23)cc1` reads 18.4 µM (active); that for `COc1ccccc1N1CCN(C(=O)c2ccc3ncsc3c2)CC1`, “inactive”.
As for `COc1ccccc1/C=N/NC(=S)Nc1cccnc1`, the Potency result was “inactive”.
`CCn1c(O)c(/C=N/N=C/c2ccc(OC)cc2)c2cc(C3=NNC(=O)CC3)ccc21`: the Potency is 5.8 µM (active).
As for `N#C/C(=C/c1ccc2c(c1)OCO2)C(=O)Nc1ccc(O)cc1`, the Potency entry was “inactive”.
Take `CN(C)S(=O)(=O)c1ccc2c(c1)/C(=C/c1cc3c([nH]1)CCCC3)C(=O)N2`: the Potency was 2.23 µM (active).
`CCN(CC)c1ccc2cc(-c3nc(-c4ccccc4)no3)c(=O)oc2c1`: the Potency is 4.61 µM (active).
As to `CCC(C)n1c(NC(=O)c2ccccc2)c(C#N)c2nc3ccccc3nc21` (centres undefined), the Potency was 18.4 µM (active).
For the molecule `CC(=O)Nc1ccc(NC(=O)C/C(C)=N/NC(N)=S)cc1`, the Potency result is “inactive”.
